Sampled rows, rich in hits. Any-hit rate of the full collection: about 11%.
3T3 cytotox: NIH 3T3 cell cytotoxicity; AID 1345082; Potency, µM (top dose mostly 96.7 µM), for the others: top-dose activity change, negative = cytotoxicity, hits mostly inhibitors; 94,000 compounds, 4.3% hits; NIH 3T3 viability, CellTiter-Glo ATP luminescence, 48-72 h; also: % is scaled to controls: 0 for no effect and ±100 for the full control effect; nearly all actives have a fitted effect of over 55% in size
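Mouse fibroblast NIH 3T3 cells, 400 per well, received compound via pintool and were incubated for 48 or 72 hr prior to CellTiter-Glo ATP luminescence measurement.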
NPR1 antag: blocks ANP-stimulated signaling of human Npr1 receptor. HEK293 hNpr1 GloSensor cGMP, ANP-stimulated luminescence. Potency, µM (highest dose often 46.3 µM), inactives show top-dose activity change, negative = inhibition, usual class: inhibitors. P16066. AID 1347048. 76,000 compounds, 1.6% hits; calls by dose curve; also: % is scaled to controls: 0 for no effect and ±100 for the full control effect; nearly all actives have a fitted effect of over 60% in size
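Compound pre-incubated 30 min at room temperature on GloSensor-loaded HEK293 cells stably carrying hNpr1 and the pGS-40F cGMP biosensor. Stimulation uses hNppA at 0.1 nM final; luminescence is taken at baseline and 20 min post-agonist.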
HEK293 tox: kills HEK 293 cells | HEK 293 viability, ATP luminescence (CellTiter-Glo), 48-72 h | Potency, µM (doses to about 115 µM), for inactives: top-dose activity change, negative = cytotoxicity, most hits filed as inhibitors | 94,000 compounds, 6.6% hits | AID 1345083; also: % is scaled to controls: 0 for no effect and ±100 for the full control effect; nearly all actives have a fitted effect of over 60% in size
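Luminescence from cellular ATP, measured with CellTiter-Glo, indicates HEK 293 viability. Cells plated at 250 cells/well are treated with compound for 48 or 72 hr at 37 degree Celsius before reagent addition.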
FLuc inh-1: Photinus pyralis luciferase inhibition; P08659; purified P. pyralis luciferase, luminescence, biochemical; Potency, µM (highest dose often 115 µM), actives largely listed as inhibitors; 76,000 compounds, 2.5% hits; AID 1347043; also: % is scaled to controls: 0 for no effect and ±100 for the full control effect; nearly all actives have a fitted effect of over 65% in size
Target sequence (P08659 whole entry, looked up): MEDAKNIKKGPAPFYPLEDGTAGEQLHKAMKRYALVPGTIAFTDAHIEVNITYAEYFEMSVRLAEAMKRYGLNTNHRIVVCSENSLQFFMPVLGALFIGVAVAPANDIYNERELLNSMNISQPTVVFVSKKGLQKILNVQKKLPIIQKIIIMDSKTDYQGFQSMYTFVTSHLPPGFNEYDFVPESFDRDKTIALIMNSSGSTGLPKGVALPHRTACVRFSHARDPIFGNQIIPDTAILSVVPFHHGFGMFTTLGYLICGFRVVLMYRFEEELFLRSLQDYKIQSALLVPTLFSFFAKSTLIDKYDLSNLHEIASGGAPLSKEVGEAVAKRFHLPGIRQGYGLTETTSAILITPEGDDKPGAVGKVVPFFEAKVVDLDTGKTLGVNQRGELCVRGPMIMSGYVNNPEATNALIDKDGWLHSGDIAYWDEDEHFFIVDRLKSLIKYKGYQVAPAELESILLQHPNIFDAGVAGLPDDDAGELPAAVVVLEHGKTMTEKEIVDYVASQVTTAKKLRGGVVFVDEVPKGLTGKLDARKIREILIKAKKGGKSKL
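Purified P. pyralis luciferase (10nM final) in 50mM Tris acetate pH 7.5, 10mM Mg acetate, 0.01% Tween-20, 0.05% BSA with 10uM D-luciferin and 10uM ATP. Compounds titrated qHTS. Luminescence imaged on CCD.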
FLuc SDR no ATP: stabilizes firefly luciferase without ATP; shares compounds with FLuc inh-1; AID 1963318; Potency, µM (top dose mostly 32.7 µM), inactives show top-dose activation (signal gain), hits mostly activators; Purified FLuc-C-HiBiT, Nano-Glo HiBiT luminescence, no ATP; 1,300 compounds, 7.8% hits; also: nearly all actives have a fitted effect of over 55% in size
FLuc SDR ATP: firefly luciferase binding stabilization, ATP added | purified FLuc-C-HiBiT + ATP, HiBiT complementation luminescence | Potency, µM (top dose mostly 32.7 µM), inactives show top-dose activation (gain of signal), hits mostly activators | 1,300 compounds, 8.7% hits | shares compounds with FLuc inh-1;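 also: signal reports ligand binding via conformational change of the enzyme rather than luciferase catalysis; % of control where 0% means no effect; nearly all actives have a fitted effect of over 55% in size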
FLuc inh-2: inhibitors of firefly luciferase enzymatic activity | 1,300 compounds, 42% hits | purified FLuc-C-HiBiT enzyme, luciferin luminescence | Potency, µM (highest dose often 32.7 µM), for inactives: at the top dose activity change, negative = inhibition, actives largely listed as inhibitors | shares compounds with FLuc inh-1 | AID 1963320; also: % is scaled to controls: 0 for no effect and ±100 for the full control effect; nearly all actives have a fitted effect of over 70% in size
* hit, by the source's call; i = inactive; ? = inconclusive; . = not tested or not shown; [ ] = remark or other dose. Unless noted, calls follow the shape of the dose curve; as a rule, active = well fitted curve in the direction sought with a large enough effect; inconclusive = small, poorly fitted or top-dose-only effect, or another doubt; inactive = no such curve, though single readings can be large; an effect the other way counts as inactive or inconclusive. Potency is read from the fitted curve at half-maximal effect.

SMILES	3T3 cytotox	NPR1 antag	HEK293 tox	FLuc inh-1	FLuc SDR no ATP	FLuc SDR ATP	FLuc inh-2
O=c1oc2ccc(F)cc2cc1-c1nc(-c2cccs2)no1	.	.	.	.	14.1%	19.5%	?
CCN(CC1CCOCC1)C(=O)c1cccnc1SC/C=C/c1ccccc1	-25.3%	-4.6%	?	11.2µM*	8.3%	4.7%	?
CC[n+]1c(/C=C/N(C)c2ccccc2)n(-c2ccccc2)c2ccc(-c3nc4ccccc4s3)cc21	.	.	.	.	8.9%	6.7%	?
COc1ccc(-c2nc3ccccc3s2)cc1NC(=O)c1cccc([N+](=O)[O-])c1C	.	.	.	.	14.6%	14.1%	6.24µM*
COc1ccc(-c2cc(C(=O)N3CCN(C)CC3)c3cnn(C)c3n2)cc1	-11.5%	.	3.3%	.	.	.	.
Fc1ccc(-c2cn3cc(Cc4ccccc4Cl)sc3n2)cc1	.	.	.	.	?	?	0.989µM*
CC(C)c1nc2c(c(-c3ccc(O)cc3)n1)CCN(Cc1ccccn1)CC2	-21.3%	-2.1%	0.9%	i	8.2%	8.4%	-5.6%
Cn1cc(-c2ccc(Cl)cc2)cc1C(=O)O	?	-4.1%	?	?	10.1%	9.6%	-14.8%
Fc1ccc(Cc2cn3cc(-c4ccc(F)cc4)nc3s2)cc1	.	.	.	.	?	?	0.881µM*
Oc1cc(-c2nc3ccccc3s2)cc2c1OCCN(Cc1cccn1-c1ccc(Cl)cn1)C2	.	.	.	.	15.9%	12.7%	-10.5%
O=C(O)c1cccc(-c2noc(-c3cccc(Cl)c3)n2)c1	.	.	.	.	12.4µM*	0.0221µM*	0.007µM*
O=C1NCCOCCN(S(=O)(=O)c2ccc3c(c2)CCC3)[C@H]2CCC[C@@H]12	-28.5%	0.2%	-16.6%	i	.	.	.
COc1ccc(NC(=O)[C@@H]2C[C@@H](c3cccc(C(F)(F)F)c3)N(C)C2)cc1OC	?	-21.5%[70.6 µM]	?	i	.	.	.
CCCn1c(C)cnc1CC1CCN(C(=O)C2(c3ccc(OC)cc3)CC2)C1 (stereo not drawn)	-25.5%	-21.1%	28.2µM*	6.31µM*	11.6%	17.0%	-13.8%
CCNC(=O)N[C@@H]1C=C[C@@H](c2c(C)nn(-c3ccc(F)cc3)c2C)C1	?	20µM*	89.1µM*	6.31µM*	26.4%[49.3 µM]	?	?
O=C(NCCOc1ccccc1)c1nc2c(o1)CCN(Cc1ccsc1)CC2	?	-11.0%[70.6 µM]	?	i	.	.	.
NC(=O)COC(=O)c1ccccc1-c1nc2ccccc2s1	.	.	.	.	11.8%	7.9%	-4.8%
Cc1ccc2oc(-c3ccc(C)c(NC(=O)/C=C/c4ccc(Cl)cc4)c3)nc2c1	.	.	.	.	22.3%	15.4%	?
NC(=O)[C@@H]1CCCN1C(=O)c1ccc2oc(-c3cccc(F)c3)nc2c1	?	2.9%	?	11.2µM*	17.4%	15.9%	-18.6%
Cc1nsc(NC(=O)N2CCCN(c3ccccc3)CC2)n1	?	-7.2%	?	i	.	.	.
CCc1ccc(NC(=O)Cn2c(N3CCc4ccccc4C3)nc(C)cc2=O)cc1	?	-17.3%	?	i	.	.	.
COc1ccc(-c2ccc(C(=O)N3CCC(NC(=O)N(C)C)CC3)cc2)nn1	-11.2%[138 µM]	.	-15.9%[172 µM]	.	.	.	.
COc1ccc(NC(=O)c2cc3ccccc3o2)c(OC)c1	.	.	.	.	19.5%	14.2%	?
O=C(Cc1ccccn1)N1CCN(C(=O)c2nc3cccnc3n(CCc3ccccc3)c2=O)CC1	-11.3%	.	-4.0%	.	.	.	.
O=C(c1ccsc1)N1CCC(Oc2ccccc2)C1 (stereo not drawn)	-10.0%	-5.6%	-18.6%	i	.	.	.
SMILES	3T3 cytotox	NPR1 antag	HEK293 tox	FLuc inh-1	FLuc SDR no ATP	FLuc SDR ATP	FLuc inh-2
COc1ccc(N2CCN(C(=O)CN3C(=O)C(c4ccccc4)=NC3(C)C)CC2)cc1	-28.7%	0.0%	?	i	.	.	.
O=c1[nH]nc2n1CCCCC2	-12.4%	11.2%	-9.7%	i	13.3%	10.7%	-3.4%
COc1ccc(-c2cc3c(=O)n(CCNC(=O)c4c(F)cccc4Cl)ccn3n2)cc1	-15.0%	-23.1%	?	3.16µM*	?	?	?
O=C(O)c1ccc(-c2noc(-c3ccc(Cl)cc3)n2)cc1	.	.	.	.	?	1.4µM*	0.785µM*
O=C(Nc1cccs1)N1CCNc2cnc(Nc3cccc(F)c3)nc2C1	?	-13.5%[70.6 µM]	?	i	.	.	.
COc1ccc(-c2cc(-c3cccc(O)c3)cn3cncc23)cc1	?	-20.7%[70.6 µM]	?	i	.	.	.
CSc1ccc(NC(=O)c2ccc3c(c2)N(C)C2CCCN2C3=O)cc1 (stereo not drawn)	-17.7%	-9.6%	?	14.1µM*	9.1%	?	?
Fc1ccccc1Cc1cn2cc(-c3ccc(Cl)cc3)nc2s1	.	.	.	.	20.1%	?	1.57µM*
CCN1c2cc(C(=O)Nc3ccc4c(c3)OCCO4)ccc2C(=O)N2CCCCC21 (stereo not drawn)	25.1µM*	-12.0%	?	11.2µM*	24.1%	?	9.89µM*
COc1ccc(NC(=O)c2cnc3c(c2)N(C(=O)Cc2cccc(C(F)(F)F)c2)CCC3)cc1OC	?	0.1%	?	i	.	.	.
CC(C)(C)CN1CCNc2cc(Nc3cccnc3)ncc2C1	?	-0.9%[70.6 µM]	-39.1%[172 µM]	1.58µM*	?	?	6.4µM*
Cc1ccc(NC(=O)c2ccc3c(c2)N(C)C2CCCN2C3=O)cc1C (stereo not drawn)	-4.4%	-1.1%	1.7%	12.6µM*	11.3%	?	?
CSc1cccc(NC(=O)c2ccc3c(c2)N(C)C2CCCN2C3=O)c1 (stereo not drawn)	-27.4%	-0.9%	?	14.1µM*	13.1%	?	?
COc1ccc(NC(=O)O[C@@H]2CO[C@H]3[C@@H]2OC[C@@H]3NS(=O)(=O)c2ccccc2C#N)cc1	-18.1%	-7.3%	0.6%	i	.	.	.
OCC1(CC2CC2)CCCN(c2nc(-c3ccccc3)no2)C1 (stereo not drawn)	?	-3.5%	?	14.1µM*	10.9%	12.5%	-12.2%
CC1(c2ccccc2)N(Cc2cccnc2)C(=O)OC12CCN(C(=O)Cc1ccccc1)CC2 (stereo not drawn)	?	8.0%	-8.0%	i	.	.	.
CC1=C[C@@H](CNS(=O)(=O)Cc2ccccc2)[C@H](C(C)C)C[C@H]1CC(=O)N1CCN(C)CC1	-15.2%	-2.5%	?	i	.	.	.
CS(=O)(=O)N1CCC(Cc2ccc(C(=O)NCCN3CCOCC3)cc2)CC1	3.7%	-1.2%	i	i	.	.	.
O=C1CCc2cc(NC(=O)c3cccc(C(F)(F)F)c3)ccc2N1	?	0.2%	?	i	.	.	.
O=C(c1ccccc1F)N1CCN(c2ccc3nnc(-c4ccccc4)n3n2)CC1	?	.	-16.2%	.	.	.	.
O=C(c1ccccc1)N1CCC(C(=O)N2CCC(N3CCOC3=O)CC2)CC1	-8.1%	.	2.2%	.	.	.	.
COC(=O)c1cn([C@H]2CO[C@H]3[C@@H]2OC[C@H]3OC(=O)Nc2ccc(C(C)(C)C)cc2)nn1	-0.8%[174 µM]	2.3%[70.6 µM]	-9.0%[172 µM]	i	.	.	.
COc1cc(-c2ccnc3nc(-c4cccs4)nn23)cc(OC)c1OC	-26.6%	1.0%	?	i	.	.	.
COc1cccc([S+](=O)([O-])N2CCC3(CC(C)=NO3)C2)c1 (stereo not drawn)	-7.3%[138 µM]	0.0%[70.6 µM]	i	i	.	.	.

Screening data as filed in PubChem BioAssay.
